Data from PubChem BioAssay.

assay: compound effects on multiple myeloma cell viability – MM1S, calcein-AM fluorescence, 48 h, basal, profiling panel (AID 1165); details: higher = more signal;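 also: viability of MM1S multiple myeloma cells under basal unstimulated conditions; test concentration not given here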

| Compound | z-score |
| --- | --- |
| Cc1ccc(N2C(=O)c3ccccc3[C@@H](C(=O)NC3CC3)[C@@H]2c2ccc(CO)cc2)nc1 | 0.0291 |
| CCCCC(CC)C(O)C1C=CC2C(=O)N(Cc3ccccc3)C(=O)C2N1n1cnnc1 (configuration not stated) | -0.165 |
| C[C@H]1NC(=O)[C@@]23C(=O)N[C@@H](Cc4ccccc4)C2[C@H](C)[C@@]2(C)O[C@H]2C3/C=C/C/C=C\CNC(=O)[C@@H]2CCCN2C1=O (some centres not stated) | -1.6 |
| CC(=O)n1cc(C(O)C2C=CC3C(=O)N(c4ccccc4)C(=O)C3N2Nc2ccc([N+](=O)[O-])cc2)c2ccccc21 (configuration not stated) | -1.53 |
| C[C@@]1([C@@H](NC(=O)c2ccc(-c3ccccc3)cc2)c2ccc(Cl)cc2)C[C@H]1C1CCCCC1 | -3.43 |
| C=CCNC(=O)[C@@H]1[C@H]2C(=O)O[C@H](c3ccccc3)[C@H](c3ccccc3)N2[C@H](c2ccc(O)cc2)[C@@]12C(=O)Nc1ccc(C#CCNC(N)=O)cc12 | -0.925 |
| C=C(/C(=C/C[C@H](OC(C)=O)c1ccccc1OCCO)c1cnc2ccccc2c1)C(C)C | -3.32 |
| COc1ccc(/C=C/C=O)cc1 | 0.418 |
| COCCOC(=O)N1C(=O)[C@@]2(c3cc(C#Cc4ccc(OC)cc4)ccc31)[C@H](c1ccc(OCCO)cc1)N1[C@H](c3ccccc3)[C@H](c3ccccc3)OC(=O)[C@H]1[C@@H]2C(=O)N1CCN(c2ncccn2)CC1 | -0.624 |
| COc1ccc(CCNC(=O)[C@@]2(Sc3ccc(C)cc3)CC(=O)N(C3Cc4ccccc4C3)[C@@H]2c2ccc(CO)cc2I)cc1 | -2.56 |
| COc1ccc([Si](C)(C)[C@@H]2[C@@H](CC(=O)N3CCC[C@H]3CO)O[C@]3(C(=O)N(c4ccccc4)c4ccccc43)[C@H]2C)cc1 | -0.011 |
| COc1ccc(C#Cc2ccc3c(c2)[C@]2(C(=O)N3)[C@H](C(=O)NC[C@H](O)c3ccccc3)[C@H]3C(=O)O[C@H](c4ccccc4)[C@H](c4ccccc4)N3[C@@H]2c2ccc(O)cc2)cc1 | -3.27 |
| CC(C)C[C@@H]1NC(=O)[C@@H]2C[C@H](C(=O)O)[C@H](c3cccc(OCCO)c3)N2C1=O | 0.101 |
| CC#CC(=O)Oc1ccccc1C=CC(=O)OCC | -3.27 |
| CO[C@H]1O[C@H](CO)[C@@H](OC(=O)Nc2ccccc2)[C@H](OC(=O)Nc2ccccc2)[C@@H]1OC(=O)Nc1ccccc1 | -1.81 |
| COCCOC(=O)N1C(=O)[C@@]2(c3ccccc31)[C@H](C(=O)N1CCc3cc(OC)c(OC)cc3C1)[C@H]1C(=O)O[C@H](c3ccccc3)[C@H](c3ccccc3)N1[C@@H]2c1ccc(OCCO)cc1 | -1.1 |
| O=C1N(Cc2ccccc2)c2ccccc2[C@@H]2OC(c3ccc(OCCCO)cc3)=N[C@]12CCS(=O)(=O)c1ccccc1 | -0.527 |
| C=C(CCCC)C(=O)CC[C@@H](OC(=O)c1ccccc1-c1ccccc1C(=O)O)c1ccc(OCCO)cc1 | -3.37 |
| NC(=O)N1C(=O)C2C(C1=O)C1C=C(c3ccc(CO)cc3)C2C(c2cccs2)N1Cc1cccc(OC(F)(F)F)c1 (configuration not stated) | -2.08 |
| COc1ccc([C@H]2OC[C@@H]3C[C@@H](Cc4ccccc4)C(=O)N32)cc1 | -2.13 |
| NC(=O)NCC#Cc1ccc2c(c1)[C@]1(C(=O)N2)[C@H](c2ccccc2OCCO)N2[C@H](c3ccccc3)[C@H](c3ccccc3)OC(=O)[C@H]2[C@@H]1C(=O)Nc1nc2ccccc2s1 | 0.0225 |
| COc1ccc(C(=O)Nc2ccc(CN3C(=O)[C@]4(O[C@H](CCO)[C@@H]([Si](C)(C)c5ccc(OC)cc5)[C@@H]4C)c4ccccc43)cc2)cc1 | -2.62 |
| C#C[C@H](O[Si](C#Cc1ccc(Oc2ccccc2)cc1)(C(C)C)C(C)C)c1ccccc1 | -3.02 |
| COc1ccc([Si](C)(C)[C@H]2[C@H](CCO)O[C@@]3(C(=O)N(Cc4ccc(N(C=O)c5ccccc5)cc4)c4ccccc43)[C@@H]2C)cc1 | -1.48 |
| CC(=O)NCCCC[C@@H]1NC(=O)[C@H]2C[C@@H](C(=O)NCCCCCCNC(=O)CS)[C@@H](c3ccc(O)cc3)N2C1=O | -0.197 |
| C=CCNC(=O)[C@H]1[C@@H]2C(=O)O[C@@H](c3ccccc3)[C@@H](c3ccccc3)N2[C@@H](c2ccccc2OCCO)[C@]12C(=O)Nc1ccc(C#CCCO)cc12 | -2.03 |
| O=C1O[C@@H](c2ccccc2)[C@@H](c2ccccc2)N2[C@@H](c3ccccc3OCCO)[C@]3(C(=O)Nc4ccc(C#CC5=CCCCC5)cc43)[C@@H](C(=O)N3CCCCCCC3)[C@H]12 | -3.09 |
